This is a sample that favours compounds with a hit; in the whole collection about 12% have one here.
Sfp PPTase inh = blocks B. subtilis Sfp PPTase activity. Q9F4F7. Biochemical Sfp PPTase activity, qHTS. Potency, µM, actives largely listed as inhibitors. 310,000 compounds, 3.5% hits. AID 1490;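 further: the enzyme is Sfp with the accession as filed and its product quenches rhodamine fluorescence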
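Fluorescence-quenching assay with 15 nM Sfp, 5 uM rhodamine-CoA and 12.5 uM BHQ-2-labelled ybbR peptide in pH 7.6 Hepes/MgCl2 buffer. Enzyme was pre-incubated with compound for 15 min at room temperature. Rate was taken from the 30-min fluorescence change (525/598 nm).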
HP1b chromo inh = inhibitors of HP1-beta chromodomain binding to methylated histone tails | 390,000 compounds, 0.56% hits | AlphaScreen HP1-beta / biotin-H3K9me3 peptide binding | Potency, µM (series often up to 114 µM), usual class: inhibitors | AID 540317; further: nearly all actives have a fitted effect of over 70% in size
Target sequence (P83916 whole entry, looked up): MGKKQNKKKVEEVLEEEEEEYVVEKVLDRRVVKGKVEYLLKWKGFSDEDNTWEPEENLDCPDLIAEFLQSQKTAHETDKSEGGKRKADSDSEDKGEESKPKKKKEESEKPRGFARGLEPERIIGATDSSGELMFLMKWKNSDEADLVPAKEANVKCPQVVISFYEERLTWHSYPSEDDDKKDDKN
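Compound inhibition of the preformed complex between 50 nM HP1-beta and 50 nM biotinylated H3K9me3 peptide was read by AlphaScreen. Buffer was PBS pH 7.4 with 0.01% Tween-20. Incubations ran 30 min at room temperature, with 10 ug/mL donor/acceptor beads.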
JMJD2A Tudor = inhibitors of human JMJD2A Tudor domain; O75164; AlphaScreen JMJD2A-Tudor / H3K4me3 peptide binding; Potency, µM (series often up to 114 µM), actives largely listed as inhibitors; 390,000 compounds, 4.4% hits; further: nearly all actives have a fitted effect of over 50% in size
L3MBTL1 inh = L3MBTL1 (human) inhibition. AlphaScreen L3MBTL1–H3K9me1 peptide binding. AID 485360. Q9Y468. 230,000 compounds, 0.66% hits. Potency, µM (series often up to 57.1 µM), usual class: inhibitors; further: nearly all actives have a fitted effect of over 60% in size
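Displacement of a biotinylated histone H3(1-15) peptide monomethylated at Lys9 (75 nM) from L3MBTL1 (50 nM) was measured by AlphaScreen after a 30 min room-temperature compound incubation; cefsulodin titration served as intraplate control.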
BAZ2B inh = blocks human BAZ2B | Q9UIF8 | AlphaScreen BAZ2B-H3K14Ac peptide displacement | Potency, µM (highest dose often 114 µM), usual class: inhibitors | 360,000 compounds, 4.4% hits | AID 504333; further: nearly all actives have a fitted effect of over 60% in size
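AlphaScreen displacement: compounds (up to 110uM) incubated 30 min at room temperature with a preformed 50 nM BAZ2B/50 nM biotinylated H3K14Ac peptide complex in PBS pH 7.4 with Tween-20. Donor and acceptor beads at 10 ug/mL final added, 20 min light-protected before reading.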
G9a block = G9a (human) methyltransferase inhibition; Q96KQ7; 350,000 compounds, 8.8% hits; Potency, µM (titrated, usually from 102 µM), most hits filed as inhibitors; G9a H3K9 monomethylation, AlphaScreen, 2 h; AID 504332; further: nearly all actives have a fitted effect of over 75% in size
Target sequence (Q96KQ7 913-1193 limits assumed): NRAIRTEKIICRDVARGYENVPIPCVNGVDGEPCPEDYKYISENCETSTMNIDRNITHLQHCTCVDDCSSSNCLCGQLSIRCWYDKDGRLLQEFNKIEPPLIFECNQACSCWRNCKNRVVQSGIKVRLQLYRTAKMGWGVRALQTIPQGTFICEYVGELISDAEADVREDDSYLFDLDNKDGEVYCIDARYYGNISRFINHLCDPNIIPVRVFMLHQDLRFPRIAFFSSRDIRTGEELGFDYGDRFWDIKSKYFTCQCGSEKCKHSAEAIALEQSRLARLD
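AlphaScreen read-out: biotin-H3K9 peptide (500 nM) methylation by 20 nM enzyme with 20 uM SAM, 2 h at room temperature after 15 min compound preincubation; anti-monomethyl H3K9 antibody plus donor/acceptor beads, 10 min dark.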
A number is an active result; [ ] = another dose, or the depositor's remark. The call rests on the fitted dose curve; in most records, active means well fitted curve in the direction sought with a large enough effect; inconclusive means small, poorly fitted or top-dose-only effect, or another doubt; inactive means no such curve, though single readings can be large; an effect the other way counts as inactive or inconclusive.

Screening Cc1cccc(C)c1Nc1nnc(SCC(=O)Nc2ncc(C(F)(F)F)cc2Cl)s1 returned Sfp PPTase inh inactive, HP1b chromo inh inactive, JMJD2A Tudor 25µM, L3MBTL1 inh inactive, BAZ2B inh inactive and G9a block 2.2µM.
Screening Clc1ccc(CN(CCCNc2ncnc(NCCCc3cnc[nH]3)n2)c2ccc(Br)cn2)cc1Cl returned JMJD2A Tudor 35.5µM.
Screening CSCCC(NC(=O)c1cccc(S(=O)(=O)N2CCOCC2)c1)C(=O)Nc1cccc(C)c1 (stereo unspecified) returned Sfp PPTase inh inactive, HP1b chromo inh inactive, JMJD2A Tudor inactive, L3MBTL1 inh inactive, BAZ2B inh inactive and G9a block 10µM.
`C=CCn1c(SCc2ccc(C#N)cc2)nnc1-c1ccccc1` gave Sfp PPTase inh inactive, HP1b chromo inh inactive, JMJD2A Tudor inactive, BAZ2B inh inactive and G9a block 1.41µM.
Screening Cc1cc(C)c2c(n1)sc1c(N3CCN(CCO)CC3)ncnc12 returned Sfp PPTase inh inactive, HP1b chromo inh inactive, JMJD2A Tudor inactive, L3MBTL1 inh inactive, BAZ2B inh inactive and G9a block inactive[12.7 µM].
O=C(O)c1nccnc1C(=O)N1CCN(c2ccccc2)CC1 was read as Sfp PPTase inh inactive, HP1b chromo inh inactive, JMJD2A Tudor inconclusive, L3MBTL1 inh inactive, BAZ2B inh 56µM and G9a block inconclusive.
`CNC(=S)N/N=C(\C)c1ccc(N2CCOCC2)cc1` gave Sfp PPTase inh 50µM, HP1b chromo inh inactive, JMJD2A Tudor inactive, L3MBTL1 inh inactive, BAZ2B inh inconclusive and G9a block inconclusive.
For COc1ccc(NC(=O)C(NC(=O)/C=C\c2ccc3c(c2)OCO3)c2ccc(C)cc2)cc1 (stereo unspecified) the results were HP1b chromo inh inactive, JMJD2A Tudor inactive, BAZ2B inh inactive and G9a block inactive.
For S=C(NCCc1c[nH]c2ccccc12)NC1CCCC1 the results were Sfp PPTase inh inactive, HP1b chromo inh inactive, JMJD2A Tudor inactive, L3MBTL1 inh inactive, BAZ2B inh inconclusive and G9a block inactive.
`Cc1ccc(C2=NN(CC(=O)NCCCN(CC(C)C)CC(C)C)C(=O)CC2)cc1` gave HP1b chromo inh inactive, JMJD2A Tudor inactive, BAZ2B inh inactive and G9a block inactive.
`Cc1ccc(C)c(NC(=O)Cn2c(=O)n(CC3CCCO3)c(=O)c3ccccc32)c1` (stereo unspecified) gave HP1b chromo inh inactive, JMJD2A Tudor inactive, BAZ2B inh inactive and G9a block inactive.
CCc1ccc(NC(=O)c2nc(S(=O)(=O)Cc3ccccc3)ncc2Cl)cc1 was read as Sfp PPTase inh inactive, BAZ2B inh inactive and G9a block inconclusive.
Screening O=C(CCc1nnc2n(Cc3ccccc3Cl)c(=O)c3ccccc3n12)Nc1ccc(F)cc1 returned HP1b chromo inh inactive, JMJD2A Tudor inactive, BAZ2B inh inactive and G9a block inactive.
Screening O=C(N/N=C/c1cc([N+](=O)[O-])ccc1O)c1cccc(N2CCCC2=O)c1 returned Sfp PPTase inh inactive, HP1b chromo inh inactive, JMJD2A Tudor 31.6µM, BAZ2B inh 20µM and G9a block inactive.
`COc1cc(Cl)c(C)cc1NC(=O)c1cc(CN2CCOCC2)on1` gave HP1b chromo inh inactive, JMJD2A Tudor inactive, BAZ2B inh inconclusive and G9a block inactive.
`CCN(c1ccccc1)S(=O)(=O)c1ccc(Cl)c(NC(=O)CN2CCCCCC2)c1` gave Sfp PPTase inh 56.2µM, HP1b chromo inh 22.4µM, JMJD2A Tudor 0.708µM, BAZ2B inh 50.1µM and G9a block inactive.
Screening O=C(CC1CCCCC1)Nc1ccccc1-c1ccccc1 returned Sfp PPTase inh inactive, HP1b chromo inh inactive, JMJD2A Tudor inactive, L3MBTL1 inh inactive, BAZ2B inh inactive and G9a block inactive.
